TDP1 cell noCPT = qHTS for Inhibitors of human tyrosyl-DNA phosphodiesterase 1 (TDP1): qHTS in cells in absence of CPT; DT40 Tdp1-/- hTDP1 cells, no CPT, ATP luminescence, 48 h; Potency, µM (titrated, usually from 46.2 µM), most hits filed as inhibitors; 420,000 compounds, 15% hits; note: nearly all actives have a fitted effect of over 55% in size
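Compound effects on proliferation are scored in DT40 Tdp1-/-;hTDP1 cells in the absence of CPT. ATP levels (CellTiter-Glo luminescence) are recorded after a ≥48 hr, 37 °C incubation.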
TDP1 cell CPT = growth inhibition of DT40 Tdp1-/-;hTDP1 cells with camptothecin (screen for TDP1 inhibitors). chicken DT40 Tdp1-/-;hTDP1 cells + 20 nM CPT, ATP luminescence, 48 h. Potency, µM (highest dose often 46.2 µM), actives largely listed as inhibitors. 420,000 compounds, 12% hits. AID 686979; note: nearly all actives have a fitted effect of over 55% in size
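Chicken DT40 Tdp1-/- cells complemented with human TDP1, 400 cells/well, exposed to compounds plus 20 nM camptothecin for at least 48 h at 37 C; viability read as ATP content by CellTiter-Glo luminescence.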
TGFb SMAD3 inh = inhibitors of TGF-b signaling. 410,000 compounds, 1.2% hits. AID 588855. Potency, µM (series often up to 46.1 µM), usual class: inhibitors. HepG2 CAGA-GFP TGF-b/SMAD3 reporter, GFP fluorescence, 18 h; TGF-beta stimulated, 500 pg/mL final; note: nearly all actives have a fitted effect of over 65% in size
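GFP signal (ex488/em500-530) from TGF-beta-stimulated HEPG2 CAGA-GFP cells, 500 pg/mL final, 18 h at 37 degrees C in DMEM plus 1% FBS, normalized to unstimulated and DMSO-stimulated controls.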
IL-1B inflam inh = blocks inflammasome-driven IL-1 beta release. activity change, % at 57.5 µM. AID 743279. THP-1 LPS/ATP IL-1B secretion, AlphaLISA, 16 h; active compounds read low. 360,000 compounds, 4.7% hits; in the data active = activity change below about -50%; inconclusive = mostly about -30% to -49%
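Secreted IL-1B measured by AlphaLISA bead assay after 16 h compound exposure of THP-1 cells; compounds (final up to 57.5 uM) added 1 h before LPS (250 ng/mL) and ATP (1.25 mM) stimulation; lower signal means less secretion.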
HepG2 tox = kills HepG2 cells in TGF-b inhibitor counter-screen; AID 588856; HepG2 CAGA-GFP viability, ATP luminescence, 18 h; 410,000 compounds, 0.76% hits; Potency, µM (titrated, usually from 46.1 µM), hits mostly cytotoxic
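HepG2 CAGA-GFP cells (1000/well, DMEM with 1% FBS) received compound, then TGF-beta at 500 pg/mL final, and were incubated 18 hours at 37 degrees C. Viability was read by CellTiter-Glo luminescence. Media-only wells were set as complete cell-killing and DMSO as no toxicity.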
TDP1 block = TDP1 (human) enzyme inhibition. Q9NUW8. recombinant TDP1, AlphaScreen DNA substrate cleavage. Potency, µM (highest dose often 130 µM), most hits filed as inhibitors. 350,000 compounds, 0.28% hits. AID 485290; note: nearly all actives have a fitted effect of over 40% in size
Target sequence (Q9NUW8 whole entry, looked up): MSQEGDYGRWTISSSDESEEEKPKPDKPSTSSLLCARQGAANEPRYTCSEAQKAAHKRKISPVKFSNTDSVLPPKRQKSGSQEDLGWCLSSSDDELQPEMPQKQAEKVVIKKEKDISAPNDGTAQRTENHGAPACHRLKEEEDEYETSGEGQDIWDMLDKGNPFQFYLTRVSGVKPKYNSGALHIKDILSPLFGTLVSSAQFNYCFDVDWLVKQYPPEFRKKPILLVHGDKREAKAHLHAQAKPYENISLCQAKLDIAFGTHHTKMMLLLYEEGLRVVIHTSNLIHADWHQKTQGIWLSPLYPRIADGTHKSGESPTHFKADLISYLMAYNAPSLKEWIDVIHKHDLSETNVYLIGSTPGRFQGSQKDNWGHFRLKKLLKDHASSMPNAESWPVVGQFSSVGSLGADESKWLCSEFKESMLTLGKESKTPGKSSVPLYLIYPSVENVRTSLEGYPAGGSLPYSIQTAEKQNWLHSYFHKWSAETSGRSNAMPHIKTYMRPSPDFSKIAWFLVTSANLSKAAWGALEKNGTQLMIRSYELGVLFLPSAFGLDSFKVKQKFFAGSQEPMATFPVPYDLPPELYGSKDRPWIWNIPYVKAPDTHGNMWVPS
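AlphaScreen read-out: signal falls as enzyme removes the 3' tyrosine-FITC from a 5'-biotinylated DNA oligo (15 nM, 5 min, RT). Enzyme was E. coli-made recombinant Tdp1 at 1 nM, exposed to compound for 15 min beforehand; beads 10 ug/ml, 10 min.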
Hits are given with their value; 0 = inactive; ? = inconclusive; - = not tested or not shown; [ ] = remark or other dose. Hits are enriched below; roughly 19% of the tested compounds scored in any of these assays. Unless noted, calls come from the whole dose curve; as a rule, active = well fitted curve in the direction sought with a large enough effect; inconclusive = small, poorly fitted or top-dose-only effect, or another doubt; inactive = no such curve, though single readings can be large; an effect the other way counts as inactive or inconclusive.

SMILES | TDP1 cell noCPT | TDP1 cell CPT | TGFb SMAD3 inh | IL-1B inflam inh | HepG2 tox | TDP1 block
CCc1ccc(C2=C(C)C(N3CCC(C(=O)NCCc4ccco4)CC3)=NS2(=O)=O)cc1 | 18µM | ? | 0 | - | 0 | 0
Cc1ccc(NC2=CC(=O)CC(c3ccc(Cl)cc3)C2)cc1 (stereo not given) | 12µM | ? | 0 | 0 | 0 | 0
Cc1c(Br)c([N+](=O)[O-])nn1CC(=O)Nc1ccc(C(N)=O)cc1 | 0 | 0 | 0 | 0 | 0 | 0
C=C(C)C(O)/C=C/c1cccc(OC)c1 (stereo not given) | - | - | - | - | - | 0[21 µM]
CN(C)c1nccc(Nc2ccccc2)c1C#N | 21µM | ? | 0 | 0 | 0 | 0
Cc1cc(C)n(-c2ccccc2[N+](=O)[O-])n1 | ? | 0 | 0 | 0 | 0 | 0
O=C(NCCO)c1cn(C2CCN(Cc3c(F)cccc3Cl)CC2)nn1 | 0 | 0 | - | - | - | -
COc1ccc(C(C)(O)c2nc(-c3ccc(OC)c(OC)c3)cs2)cc1 (stereo not given) | ? | 23µM | 0 | 0 | 0 | -
Clc1ccc(OCc2cn3ccccc3n2)c2ncccc12 | 16µM | 15µM | 0 | -61 | 0 | 0
Cc1ccc(N2C(=O)C(CC(=O)Nc3ccccc3)N(CCC3=CCCCC3)C2=O)cc1 (stereo not given) | 21µM | 16µM | ? | - | 0 | 0
CCC1Oc2ccc(C)cc2N(CC(=O)N(Cc2ccc3c(c2)OCO3)CC2CCCO2)C1=O (stereo not given) | ? | ? | 0 | ? | 0 | 0
COC(=O)/C(=C\c1ccc(O)cc1)c1nc2ccccc2[nH]1 | ? | ? | 0 | 0 | 0 | 0
COCCCNC(=O)/C(C#N)=C/c1c(N2CCN(c3ccc(OC)cc3)CC2)nc2c(C)cccn2c1=O | 15µM | 23µM | 0 | 0 | 0 | -
O=C1[C@H]2[C@@H](c3ccc(C(F)(F)F)cc3)N[C@]3(CCCN(Cc4ccc(F)cc4)C3=O)[C@H]2C(=O)N1Cc1ccccc1 | ? | ? | ? | -56.5 | 0 | -
Cc1ccc2oc(=O)c3cnn(CC(=O)N(C)c4ccc(F)cc4)c3c2c1 | 0 | 0 | 0 | - | 0 | 0
COc1ccc(NC(=O)C2CCN(S(=O)(=O)c3ccc4[nH]c5c(c4c3)CCCCC5)CC2)cc1 | ? | ? | 0 | - | 0 | 0
COCCN(CC(=O)Nc1cccc(C)c1C)C(=O)c1cc2c(s1)CCC2 | 0 | 0 | 0 | 0 | 0 | 22µM
CC(C)CCCCCCCCCCCCC(=O)NCC(=O)NC1C(O)C(O)C(Nc2ncnc3nc[nH]c23)OC1C(O)CO (stereo not given) | 0.18µM | 0.15µM | ? | -100 | 0 | -
COc1ccc(-c2cc(C(=O)N3CCN(c4ccccc4OC)CC3)no2)cc1OC | 20.6µM | 0 | 0 | 0 | 0 | 0
CC(=O)Nc1ccc(S(=O)(=O)NCCS(=O)(=O)N2CCN(c3ccccc3)CC2)cc1 | 0 | ? | 0 | 0 | 0 | 0
Cc1ccc(C)n1-c1c(C(=O)NCCCN2CCN(c3ccc(F)cc3)CC2)sc2ncccc12 | ? | 20.6µM | ? | - | 0 | 0
CCOc1ccc(-c2cnc3n2CCC3)cc1 | ? | ? | 0 | 0 | 0 | 0
CC(O)C1CCC2C3CCC4CC(O)CCC4(C)C3CCC12C (stereo not given) | - | - | - | - | - | 0
COc1ccc(C2NC(=O)c3c(sc4c3CCN(C)C4)N2)cc1O (stereo not given) | 0 | 0 | 0 | - | 0 | -
COc1ccc(-c2nc(SCC(=O)Nc3ccccc3)c(-c3ccc(F)cc3)[nH]2)cc1OC | ? | ? | ? | - | 0 | 0[12.3 µM]
SMILES | TDP1 cell noCPT | TDP1 cell CPT | TGFb SMAD3 inh | IL-1B inflam inh | HepG2 tox | TDP1 block
COc1c(F)c(F)c(C(=O)Nc2cccc(Cl)c2N2CCOCC2)c(F)c1F | 21µM | 15µM | ? | 0 | 0 | 0
O=C(Nc1cc(F)ccc1F)C1COc2ccccc2C1 (stereo not given) | 0 | 0 | 0 | - | 0 | 0
Fc1ccc(NC(=S)N2CCN(c3ncccn3)CC2)cc1 | 0 | 0 | 0 | 0 | 0 | 0
COc1cccc(CNc2nc(-c3cccnc3)nc3ccccc23)c1 | ? | ? | 0 | -93.2 | 0 | 0
Cc1ccc(-c2cc(C(=O)Oc3ccccc3)c3cc(C)ccc3n2)cc1 | 0 | 0 | 0 | - | 0 | -
Clc1ccc(-c2c[n+](Cc3ccc(Br)cc3)c3n2CCCCC3)cc1 | 2.6µM | 2.6µM | 0 | -62 | 0 | 0
CN(C1=C(NC(=O)c2ccccc2)C(=O)c2ccccc2C1=O)C1CCS(=O)(=O)C1 (stereo not given) | 2.6µM | 2.6µM | 18µM | ? | 18µM | 0
CCCc1[nH]nc2c1C(C1CCCCC1)C(C#N)=C(N)O2 (stereo not given) | ? | ? | ? | -94.6 | 0 | 0
CC(=O)c1ccc(NC(=O)CSc2cn(CC(=O)N3CCCCCC3)c3ccccc23)cc1 | ? | ? | 0 | - | 0 | 0
Cc1ccc(CSCC(=O)N2CCN(c3ccccc3)CC2)cc1 | ? | ? | 0 | 0 | 0 | 0
Cc1nn(-c2ccccc2)c(Cl)c1C(=O)NNC(=O)c1ccccc1O | 13µM | ? | 0 | 0 | 0 | 0
COC(=O)C1=NN(C(=O)c2ccc(Br)cc2)C(O)(C(C)(C)C)C1 (stereo not given) | 0 | 0 | 0 | 0 | 0 | 0
CCCn1c(=O)c(C(=O)NCCc2ccccc2)c(O)c2ccccc21 | ? | 13µM | 0 | 0 | 0 | -
COc1ccc(OC)c(/C=N/NC(=O)c2ccc(=O)[nH]n2)c1 | 0 | 0 | 0 | 0 | 0 | 0
